Results: PubChem BioAssay (NCI)
This is part of a sample that, as a whole, favours compounds with a hit. Of some 83,000 tested, about 20% had one in any assay.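 Cells were grown in 96-well plates and exposed to the test compound at a single concentration for 48 hours; results are reported as percent growth, with values below 10 considered active.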 Unmarked numbers belong to inactive results. Activity calls are given as the source filed them.

Experiments:
Experiment in all cases: NCI-60 one-dose screen, 48 h (100 = growth as untreated, 0 = no growth, -100 = all killed)
Settings in all cases: 10 µM unless noted
DU-145 prostate = test system: DU-145 prostate
K-562 leukemia = test system: K-562 leukemia
MALME-3M melanoma = test system: MALME-3M melanoma
MDA-MB-231 breast = test system: MDA-MB-231 breast
RXF 393 renal = test system: RXF 393 renal
SF-268 CNS = test system: SF-268 CNS
SF-295 CNS = test system: SF-295 CNS
SF-539 CNS = test system: SF-539 CNS
UACC-257 melanoma = test system: UACC-257 melanoma
M14 melanoma = test system: M14 melanoma
HCT-15 colon = test system: HCT-15 colon
HT29 colon = test system: HT29 colon
SNB-75 CNS = test system: SNB-75 CNS
SNB-19 CNS = test system: SNB-19 CNS
U251 CNS = test system: U251 CNS
PC-3 prostate = test system: PC-3 prostate
SK-MEL-5 melanoma = test system: SK-MEL-5 melanoma
UACC-62 melanoma = test system: UACC-62 melanoma
LOX IMVI melanoma = test system: LOX IMVI melanoma
SK-MEL-28 melanoma = test system: SK-MEL-28 melanoma

Compound | growth (DU-145 prostate) | growth (K-562 leukemia) | growth (MALME-3M melanoma) | growth (MDA-MB-231 breast) | growth (RXF 393 renal) | growth (SF-268 CNS) | growth (SF-295 CNS) | growth (SF-539 CNS) | growth (UACC-257 melanoma) | growth (M14 melanoma) | growth (HCT-15 colon) | growth (HT29 colon) | growth (SNB-75 CNS) | growth (SNB-19 CNS) | growth (U251 CNS) | growth (PC-3 prostate) | growth (SK-MEL-5 melanoma) | growth (UACC-62 melanoma) | growth (LOX IMVI melanoma) | growth (SK-MEL-28 melanoma)
COc1cc(C2CC(=O)Nc3c2c(C)nn3-c2nc3ccccc3[nH]2)c(OC)c(OC)c1OC (stereo not given) | 53.8% | 20.5% | 55.1% | 72.3% | 61.5% | 50.9% | 19.8% | 63.7% | 60.6% | 17% | 33% | 80.7% | 1.94% (active) | 62.9% | 42% | 51.9% | 46.7% | 40.7% | 67.7% | 72.3%
CC(C)C(NC(=O)C1(NC(=O)OCc2ccccc2)CCCC1)C(=O)O (stereo not given) | 118% | 91.7% | 111% | 105% | 134% | 111% | 112% | 111% | 89.2% | 102% | 112% | 105% | 92.3% | 103% | 86.7% | 102% | 102% | 106% | 90.2% | 107%
O=C(N/N=C/c1ccncc1)c1ccc(C(F)(F)F)nc1Nc1cccc(C(F)(F)F)c1 | 40.6% | 13.9% | 4.45% (active) | 21.1% | -8.63% (active) | 23.4% | -24.1% (active) | 26.1% | 21.9% | 25.4% | 13.1% | 23.1% | 46.7% | 36% | 8.49% (active) | 20.5% | 10% | 15.1% | 20.5% | 44.9%
O=C(Nc1ccc(-n2cc(-c3ccncc3)c(-c3ccc(Cl)c(O)c3)n2)cc1)N1CCOCC1 | 109% | 89.9% | 92.1% | 105% | 135% | 99.9% | 96.4% | 92.7% | 109% | 97% | 102% | 98.1% | 93.3% | 103% | 96.9% | 87.4% | 99.1% | 101% | 98% | 100%
O=c1[nH]nc(-c2ccccc2)c2c(-c3ccccc3)onc12 | 25.1% | 9.89% (active) | 37.2% | 50.3% | 12.3% | 42% | 35.7% | 0.0732% (active) | 71.2% | 45.4% | 32.2% | 22.2% | -5.82% (active) | 49.9% | 30.6% | 26.6% | 11% | 34% | 49.6% | 69.8%
Clc1cccc(Cl)c1C(Nc1nc2ccccc2s1)Nc1nc2ccccc2s1 | 131% | 79.6% | 123% | 104% | 104% | 105% | 143% | 93.6% | 102% | 122% | 83.6% | 108% | 80.8% | 99.1% | 94.7% | 74.2% | 88.4% | 95.7% | 86.1% | 109%
CC(CCc1ccc(Cl)c(Cl)c1)NCc1ccc(C(C)(C)C)cc1 (stereo not given) | 101% | 25.2% | 97.6% | 72.9% | 89.6% | 92.9% | 112% | 96.8% | 64.5% | 86.1% | 77.3% | 39.6% | 70.6% | 92.5% | 70.6% | 77.5% | 92.8% | 89.9% | 79.8% | 91.9%
O=C(Nc1ccc(Nc2ccncc2)cc1)c1ccc(C(=O)Nc2ccc(Nc3ccncc3)cc2)cc1 | 85.8% | 53.5% | 5.82% (active) | 84.4% | 100% | 75% | 91.7% | 82.6% | 24.2% | 44.2% | 79.7% | 32.9% | 109% | 77.4% | 64.2% | 60.4% | 34.4% | 38.3% | 65.5% | 43.4%
Cc1ccc(C(=NN=C(N)N)c2ccc(C)cc2)cc1 | -16.6% (active) | 5.03% (active) | 40.4% | -11.3% (active) | -16.1% (active) | 16.7% | 0.547% (active) | -2.53% (active) | 25.9% | -74.7% (active) | 11.6% | 0.831% (active) | -1.11% (active) | 30.4% | 6.36% (active) | 16.3% | -68.6% (active) | 31.6% | -28.3% (active) | 21.4%
CC(=O)OC[C@H]1OC(Sc2sc(C(=O)c3ccc(Br)cc3)c(N)c2-c2nc3ccccc3s2)[C@H](OC(C)=O)[C@@H](OC(C)=O)[C@@H]1OC(C)=O (stereo not given in full) | 35.8% | 66.4% | 20% | 10.4% | 70.8% | 60.9% | 69.6% | 15.7% | 80.1% | 61.6% | 59.8% | 63.1% | -16.7% (active) | 75.2% | 57.6% | 71.3% | 22.1% | 89.3% | 37.1% | 70.7%
COc1ccc2[nH]c(O)c(/C=c3/cc4c(c(-c5ccc(F)c(OC)c5)n3)=Nc3ccccc3-4)c2c1 | 30.3% | 0.38% (active) | -55.6% (active) | -47.5% (active) | -75.2% (active) | 30.3% | 104% | 64.3% | 103% | -8.58% (active) | -24% (active) | -78.5% (active) | 92.1% | 47.6% | -70.1% (active) | 68.7% | 57.2% | 79.8% | -17.2% (active) | -51.2% (active)
COCCc1ccc(OCC(O)CNC(C)C)cc1 (stereo not given) | 109% | 101% | 97.5% | 101% | 128% | 104% | 101% | 106% | 96.3% | 92.4% | 102% | 98.9% | 90.4% | 105% | 98.2% | 96.6% | 108% | 113% | 96.6% | 98.9%
COc1ccc2cc(-c3cc(OC)c(OC)c(OC)c3)c(=O)oc2c1 | 101% | 27.7% | 65.1% | 60.8% | 84.9% | 89.7% | 71.4% | 80.2% | 54.9% | 38.6% | 50% | 44.3% | 65% | 80.3% | 70.7% | 69.2% | 79.5% | 42% | 73.5% | 78.5%
O=C(Nc1ccccc1-c1nc2ccccc2c(=O)[nH]1)c1cc2ccccc2[nH]1 | 102% | 94.1% | 107% | 79.7% | 98.4% | 91.9% | 91.3% | 89.5% | 83.4% | 91.7% | 98.6% | 91.6% | 63% | 93.4% | 92.3% | 78.3% | 81.2% | 84.9% | 88% | 99.9%
Cn1cc(-c2csc(-c3ccccc3)n2)c2cccnc21 | -61.4% [100 µM] (active) | 1.43% [100 µM] (active) | -44.2% [100 µM] (active) | -42.7% [100 µM] (active) | -37.4% [100 µM] (active) | -18.3% [100 µM] (active) | -47.2% [100 µM] (active) | -71% [100 µM] (active) | -27.7% [100 µM] (active) | -76.6% [100 µM] (active) | -40.3% [100 µM] (active) | -67.5% [100 µM] (active) | -15.9% [100 µM] (active) | -50.2% [100 µM] (active) | -33.8% [100 µM] (active) | -16.9% [100 µM] (active) | -83.2% [100 µM] (active) | -62.7% [100 µM] (active) | -54.3% [100 µM] (active) | -57.4% [100 µM] (active)
